Source: PubChem
This is a sample that favours compounds with a hit; in the whole collection about 19% have one here.
TDP1 cell noCPT: qHTS for Inhibitors of human tyrosyl-DNA phosphodiesterase 1 (TDP1): qHTS in cells in absence of CPT; AID 686978, 2013; 420,000 compounds, 15% hits; DT40 Tdp1-/- hTDP1 cells, no CPT, ATP luminescence, 48 h; Potency, µM (titrated, usually from 46.2 µM), inactives show top-dose activity change, negative = growth inhibition, most hits filed as inhibitors; also: potency is read from the fitted curve at half-maximal effect; nearly all actives have a fitted effect of over 55% in size
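No-CPT arm: Tdp1-/-;hTDP1 DT40 cells (400/well) plus compounds, incubated ≥48 hr at 37 °C. Readout CellTiter-Glo luminescence.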
HT1080NT lethal: qHTS for induction of synthetic lethality in tumor cells producing 2HG: qHTS for the HT-1080-NT fibrosarcoma cell line. HT-1080-NT fibrosarcoma viability, CellTiter-Glo ATP luminescence, 48 h. Potency, µM (titrated, usually from 46.1 µM), for inactives: at the top dose activity, negative = less viability, hits mostly cytotoxic. 360,000 compounds, 1.6% hits;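 also: NT is the 2HG producing partner of a matched IDH1 knockdown line; potency is read from the fitted curve at half-maximal effect; 0% = DMSO-treated cells and -100% = media-only wells without cells; nearly all actives have a fitted effect of over 55% in size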
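A 48-hour cytotoxicity screen used HT-1080-NT cells plated 2 hours before compound delivery. ATP-based CellTiter-Glo luminescence measured viability, normalized to DMSO and no-cell controls.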
IL1B secr inh: qHTS for Inhibitors of Inflammasome Signaling: IL-1-beta AlphaLISA Primary Screen; 360,000 compounds, 4.7% hits; AID 743279, 2014; activity change, % at 57.5 µM; THP-1 LPS/ATP IL-1B secretion, AlphaLISA, 16 h; stronger effect = lower value; in the data active = activity change below about -50%; inconclusive = mostly about -30% to -49%
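THP-1 cells pretreated 1 hr with compounds (up to 57.5 uM final), then stimulated with LPS (250 ng/mL final) plus ATP (1.25 mM final); secreted IL-1B measured by AlphaLISA after 16 hr, decreased signal indicating inhibition.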
uPA generation: qHTS for Inhibitors of Cell Surface uPA Generation | cell surface uPA generation assay, qHTS | Potency, µM (titrated, usually from 38.3 µM), without a hit: at the highest dose activity change, negative = inhibition, actives largely listed as inhibitors | 330,000 compounds, 0.31% hits; active = well fitted inhibition curve with a large enough effect; inconclusive = small, poorly fitted or top-dose-only effect; inactive = no such curve, though single readings can be large or run the other way; tested in mouse RAW 264.7 cells; also: potency is read from the fitted curve at half-maximal effect; nearly all actives have a fitted effect of over 55% in size
HT1080 IDH1KD tx: qHTS for induction of synthetic lethality in tumor cells producing 2HG: qHTS for the HT-1080-IDH1KD cell line | AID 686971, 2013 | Potency, µM (top dose mostly 46.1 µM), without a hit: at the top dose activity, negative = toxicity, most hits filed as cytotoxic | 360,000 compounds, 2% hits | HT-1080 IDH1 knockdown viability, ATP luminescence, 48 h;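 also: potency is read from the fitted curve at half-maximal effect; 0% = DMSO wells and -100% = cell-free medium wells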
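Cytotoxicity counter-line: IDH1KD HT-1080, 48 h, CellTiter-Glo. Curves classed by r2, magnitude and activity.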
TDP1 cell CPT: qHTS for Inhibitors of human tyrosyl-DNA phosphodiesterase 1 (TDP1): qHTS in cells in presence of CPT; 420,000 compounds, 12% hits; Potency, µM (doses to about 46.2 µM), for the others: at the top dose activity change, negative = growth inhibition, actives largely listed as inhibitors; chicken DT40 Tdp1-/-;hTDP1 cells + 20 nM CPT, ATP luminescence, 48 h; also: potency is read from the fitted curve at half-maximal effect; nearly all actives have a fitted effect of over 55% in size
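Cell growth measured by CellTiter-Glo luminescence after a minimum 48 h, 37 C compound exposure with 20 nM CPT in Tdp1-knockout DT40 cells stably expressing hTDP1, seeded 400/well; qHTS titration format.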
An asterisk follows results filed as active; ? = inconclusive; nt = no result shown; [ ] = remark or other dose. Unless noted, calls follow the shape of the dose curve; as a rule, active = well fitted curve in the direction sought with a large enough effect; inconclusive = small, poorly fitted or top-dose-only effect, or another doubt; inactive = no such curve, though single readings can be large; an effect the other way counts as inactive or inconclusive. Unless noted, % is scaled to controls: 0 for no effect and ±100 for the full control effect.

SMILES | TDP1 cell noCPT | HT1080NT lethal | IL1B secr inh | uPA generation | HT1080 IDH1KD tx | TDP1 cell CPT
CCC(C)(C)n1nnnc1C(c1cccs1)N1CCCCC1 (stereo not drawn) | 18.4µM* | -10.6% | -5.7 | -11.1% | 0.4% | ?
CCOc1ccc(C(=O)Nc2cccc(C(C)=O)c2)cc1[N+](=O)[O-] | -18.5% | -8.0% | -10.5 | -9.2% | 17.6% | 0.2%
CCOC(=O)C1=C[C@@H](C(C)(C)C)N(S(=O)(=O)c2ccccc2C)[C@H]1c1ccc(Cl)cc1 | ? | -5.5% | -2.1 | nt | ? | ?
CCc1ccc(C2=CC(c3cc(Br)ccc3F)n3ncnc3N2)cc1 (stereo not drawn) | 18.4µM* | -7.9% | ? | nt | -6.6% | 23.1µM*
Cc1ccccc1CN1CCN(C(C)C(=O)NNC(=O)c2ccc(F)cc2)CC1 (stereo not drawn) | -18.6% | 10.9% | 0.0 | 1.7% | 6.4% | -15.2%
Oc1ccc(C[C@H]2CNC(=S)N2CC2CCCN2C[C@H](Cc2ccccc2)N2C[C@H](Cc3ccc(O)cc3)N(CC3CCCCC3)C2=S)cc1 (stereo partly drawn) | 20.6µM* | ? | ? | nt | 25.9µM* | ?
O=C(C1CC1)N1N=C(c2ccc(Cl)cc2)CC1(O)C(F)(F)F (stereo not drawn) | -6.0% | 0.5% | -0.6 | 8.1% | -7.4% | -18.7%
Cc1cc(N/N=C/c2ccccc2O)c2ccccc2n1 | 16.4µM* | 0.0% | -62.8* | ? | -11.0% | 16.4µM*
COc1c(O[C@@H]2O[C@H](CO)[C@@H](O)[C@H](O)[C@H]2O)cc2c(c1OC)-c1ccc(SC)c(=O)cc1C(NC(C)=O)CC2 (stereo partly drawn) | 5.1% | ? | 40.5 | ? | ? | 7.6%
COc1ccc(OC)c(S(=O)(=O)NC(=O)C2(C)CCN2C(=O)Cc2ccccc2Cl)c1 (stereo not drawn) | 4.7% | 9.6% | 25.6 | nt | ? | 10.6%
CC1CCCN(CCCNC(=O)c2nn(C)c3c2CSc2ccccc2-3)C1 (stereo not drawn) | ? | -12.6% | 0.0 | 3.1% | 0.0% | ?
Cc1ccccc1Nc1nnc(SCc2cc(=O)n3ccsc3n2)s1 | 16.4µM* | -2.8%[9.24 µM] | 0.0 | nt | ? | ?
COc1ccc(OC)c(CN2C(=O)c3ccccc3C2c2nnnn2Cc2ccccc2)c1 (stereo not drawn) | 20.6µM* | 7.0% | -14.5 | nt | -1.3% | ?
CC(=O)/C=C1\OCc2ccccc21 | 25.2% | -1.3% | -4.2 | nt | -2.3% | 14.0%
O=[N+]([O-])c1ccccc1/C=N/Nc1nc(N2CCCC2)nc(N2CCCC2)n1 | ? | -20.6% | 17.1 | 0.0% | -23.4% | ?
O=C(Oc1ccccc1)c1cc(O)c(O)c(O)c1 | 23.1µM* | ? | 130.3 | nt | ? | 20.6µM*
CC(C)(C)c1ccc(-c2cn(-c3ccc(Br)cc3)c3[n+]2CCCS3)cc1 | 0.184µM* | 23.1µM* | -99.1* | -21.1% | 8.2µM* | 0.164µM*
CC(=O)c1ccc(N2CCN(C(=O)c3cccs3)C(C)C2)c(F)c1 (stereo not drawn) | 20.6µM* | 5.1% | -13.2 | 18.1% | 1.9% | ?
COc1ccccc1N=Nc1nc(-c2ccccc2)c(-c2ccccc2)[nH]1 | 16.4µM* | -17.1% | -14.3 | -6.9% | ? | 18.4µM*
COc1ccc(CNC(=O)c2ccc(-c3nc(CSc4ccc(C)cc4)c(C)o3)cc2)c(OC)c1 | ? | nt | nt | nt | nt | 8.2µM*
COC(=O)[C@H](C(C)C)N(Cc1ccccc1)S(=O)(=O)CCNC1CCCC1 | ? | -1.3% | -20.0 | -1.6% | -7.2% | 25.9µM*
Oc1ccc(C[C@H]2CNC(=S)N2CC2CCCN2C[C@H](Cc2ccc(O)cc2)N2C[C@H](Cc3ccccc3)N(CC3CCCCC3)C2=S)cc1 (stereo partly drawn) | 16.4µM* | -25.5% | -72.0* | -21.1% | -27.1% | 16.4µM*
CCCN(CC(=O)Nc1ccccc1C)C(=O)Cc1coc2cc(C)ccc12 | ? | 4.1% | 0.0 | -1.6% | 9.8% | -11.1%
O=S1(=O)N[C@H](Cc2ccccc2)COc2cccc(N3CCC[C@@H]3CO)c21 | ? | 0.2% | -10.7 | nt | -2.6% | -4.7%
O=C(c1cc(COc2ccc3ncccc3c2)on1)N1CCCC(O)C1 (stereo not drawn) | 20.6µM* | -1.0% | 1.3 | -3.5% | -2.5% | ?
SMILES | TDP1 cell noCPT | HT1080NT lethal | IL1B secr inh | uPA generation | HT1080 IDH1KD tx | TDP1 cell CPT
O=C(Nc1nc2c(s1)COc1ccccc1-2)c1cccs1 | 23.1µM* | -11.6% | 15.3 | -19.9% | -0.7% | 11.6µM*
N#Cc1nnn(-c2ccc(Cl)cc2)c1N | -0.3% | -2.1% | 2.9 | 9.5% | 2.3% | 2.9%
CCCS(=O)(=O)NC(=O)C1(C)CCN(C(=O)c2nc(C)oc2C)C1 (stereo not drawn) | -2.7% | 17.2% | 24.4 | nt | 7.4% | 0.6%
CCN(CC)CCOC(=O)c1ccc(NC(=O)c2cc3cc(OC)ccc3oc2=O)cc1 | 0.0058µM* | nt | nt | nt | nt | 0.0411µM*
O=C(c1ccc(Br)o1)N1CCN(C23CC4CC(CC(C4)C2)C3)CC1 | ? | -0.4% | 6.6 | -0.7% | -5.1% | ?
NS(=O)(=O)c1ccc(Sc2ccc3ccccc3c2)nc1 | ? | -24.4% | -88.2* | 2.4% | -23.2% | ?
COc1ccc(/C=N/Nc2cc(C)nc3ccc(Br)cc23)cc1 | 8.2µM* | 7.31µM* | -100.7* | -6.0% | 20.6µM* | ?
COc1ccccc1N1CCN(C(C)C(=O)Nc2ccc(S(=O)(=O)N3CCOCC3)cc2)CC1 (stereo not drawn) | 13µM* | 4.6% | 11.1 | -6.7% | 11.7% | ?
Cc1cccc(OCC(=O)Nc2cc(-c3nc4cc(Cl)ccc4o3)ccc2C)c1 | ? | nt | nt | nt | nt | 7.08µM*
c1ccc2c(NCCc3c[nH]c4ccccc34)c3ccccc3nc2c1 | 2.91µM* | ? | -56.6* | ? | ? | 2.59µM*
CCOC(=O)C1(Cc2ccccc2)CCCN(Cc2cccc(C(C)=O)c2)C1 (stereo not drawn) | 16.4µM* | 0.1% | 15.1 | 2.3% | 6.6% | ?
COc1ccc(-c2cnc(N)nc2-c2ccc(OC)cc2O)cc1 | ? | 0.8% | -72.7* | 0.8% | -15.0% | ?
COC(=O)CSc1nnc(COc2ccc([N+](=O)[O-])cc2)n1C | 20.9% | -1.3% | -4.0 | 0.9% | 10.7% | 12.7%
